PubChem BioAssay (NCI)
The panel holds about 83,000 compounds, 20% with a hit somewhere; the sample as a whole holds those more often.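 Interpretation: 100, growth as untreated; towards 0, rising growth inhibition; 0, no net growth; 0 to -100, cell death. Compounds scoring below 10 were considered active.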 Active and inactive are the calls of the source.

Experiments:
Assay in all cases: NCI-60 one-dose screen, 48 h (100 = growth as untreated, 0 = no growth, -100 = all killed)
Conditions in all cases: 10 µM unless noted
[1] = tested on: SK-MEL-2 melanoma
[2] = tested on: EKVX NSCLC
[3] = tested on: SN12C renal
[4] = tested on: UO-31 renal
[5] = tested on: TK-10 renal
[6] = tested on: ACHN renal
[7] = tested on: CAKI-1 renal
[8] = tested on: A498 renal
[9] = tested on: CCRF-CEM leukemia
[10] = tested on: MOLT-4 leukemia
[11] = tested on: RPMI-8226 leukemia
[12] = tested on: OVCAR-8 ovarian
[13] = tested on: OVCAR-5 ovarian
[14] = tested on: OVCAR-4 ovarian
[15] = tested on: SK-OV-3 ovarian
[16] = tested on: IGROV1 ovarian
[17] = tested on: OVCAR-3 ovarian
[18] = tested on: HS 578T breast
[19] = tested on: NCI/ADR-RES ovarian

Measured: growth

c1ccc(-c2nc3nonc3nc2-c2ccccc2)cc1
active: [8] -10.9%
inactive: [1] 79% | [2] 67% | [3] 68.7% | [4] 36.3% | [5] 81.4% | [6] 53.9% | [7] 51% | [9] 80.7% | [10] 70.9% | [11] 71.9% | [12] 72.8% | [13] 82.3% | [14] 22.7% | [15] 74% | [16] 60.8% | [17] 12.8% | [18] 64.3% | [19] 74.4%

CCOC(=O)CC1C(COC(=O)NC)OC(n2cnc3c(NC(=O)Nc4ccccc4)ncnc32)C1O[Si](C)(C)C(C)(C)C (configuration not stated)
inactive: [1] 60% | [2] 67.5% | [3] 34.8% | [4] 41.9% | [5] 87.7% | [6] 25.8% | [7] 60.8% | [8] 77.4% | [9] 57.4% | [10] 34.3% | [11] 39.7% | [12] 74% | [13] 94.2% | [14] 41.6% | [15] 94.9% | [16] 49.1% | [17] 51.1% | [18] 57.1% | [19] 48.1%

COc1cccc2nc3n(c12)C(c1c(F)cccc1F)SC3 (configuration not stated)
active: [16] 7.38%
inactive: [1] 86.2% | [2] 101% | [3] 100% | [4] 77.6% | [5] 115% | [6] 92.7% | [7] 106% | [8] 103% | [9] 89.5% | [10] 87% | [11] 70.4% | [12] 103% | [13] 80.8% | [14] 97.4% | [15] 101% | [17] 132% | [18] 92.7% | [19] 95.7%

O=C(N/N=C/c1c(Cl)cccc1Cl)c1ccc(C(F)(F)F)nc1Nc1cccc(C(F)(F)F)c1
inactive: [1] 26% | [2] 16.9% | [7] 13.8% | [11] 13.8% | [12] 18.7% | [13] 20.5% | [14] 13.1% | [15] 15% | [16] 12.4% | [18] 11.4%
active: [3] 1.33% | [4] 1.91% | [5] 1.46% | [6] -15.7% | [8] -5.26% | [9] -8.45% | [10] -12.9% | [19] -4.2%

O=C(CCc1nnc(-c2c(Cl)cccc2Cl)o1)c1nc2ccccc2[nH]1
inactive: [1] 59.4% | [2] 61% | [3] 61.2% | [4] 52.1% | [5] 64% | [6] 81.3% | [7] 59.8% | [8] 58.4% | [9] 47.3% | [10] 20.7% | [11] 30.9% | [12] 57.2% | [14] 58.8% | [15] 64.8% | [16] 57.6% | [17] 66.4% | [18] 82.3% | [19] 63.3%

Cc1cc(Cl)ccc1NS(=O)(=O)c1ccc(-c2cnc(C3CC3)o2)cc1
inactive: [1] 80.4% | [2] 32.4% | [3] 46.7% | [4] 45.8% | [5] 66.9% | [6] 27.5% | [7] 43.4% | [9] 22% | [11] 19.3% | [12] 27.4% | [14] 40% | [15] 50.8% | [16] 23.3% | [18] 22.1%
active: [8] -5.2% | [10] 2.78% | [17] -16.9% | [19] 6.12%

CC(=O)O.CN1[CH-]N(Cc2ccc(C#N)cc2)c2ccccc21.[Ag+]
inactive: [1] 89.8% | [2] 108% | [3] 111% | [4] 97.4% | [5] 103% | [6] 106% | [7] 104% | [8] 99.7% | [9] 24.7% | [10] 90.1% | [11] 88.8% | [13] 117% | [14] 112% | [15] 120% | [16] 111% | [17] 116% | [18] 103% | [19] 109%

COc1ccc2c(c1)nc(NNC(=O)c1cnccn1)c1cccn12
inactive: [1] 64.8% | [2] 22.2% | [3] 35.4% | [5] 31.1% | [7] 21.3% | [8] 49.2% | [9] 11.7% | [11] 23.5% | [12] 24.1% | [13] 42.3% | [14] 17.5% | [15] 26.5% | [17] 15.3% | [18] 78.2%
active: [4] 4.76% | [6] 7.83% | [10] 5.36% | [19] 9.97%
